Source: PubChem BioAssay AID2241 (Broad Institute, 2010)
Hit rate of the full screen: of about 21,000 compounds, about 110 (0.52%) were called active. The entries come from a sample that favours actives as a whole. A number with no mark means an inactive call.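 How the source made its calls: active means most replicate scores above 10, or exactly half above 10 with mean activity above 10; inconclusive means mean activity below 10 while half the replicates exceed 10; inactive means most replicate scores below 10.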

experiment: inducers of caspase activity in MEF A1-2A-BIM cells, primary screen, A1 inhibitor project, cell-based, CaspaseGlo luminescence (AID 2241); settings: caspase-Glo luminescence, 3 h, hits give high values, percent of clofoctol signal, DMSO as zero, concentration not given here;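 further: effector caspase 3 and 7 activity cleaving a DEVD luciferin substrate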

In the case of `CN[C@@H]1C[C@H]2O[C@@](C)([C@@H]1OC)n1c3ccccc3c3c4c(c5c6ccccc6n2c5c31)C(=O)NC4`, the caspase activation is reported as 81% (active).

Point of comparison: `Cc1ccc(CSc2nnc(OC(=O)N(C)C)n2-c2cccc(Cl)c2)cc1`, caspase activation -0.0343%. Against it:
- CCN(CC)C(=O)c1ccc(N(Cc2ccccc2Cl)S(C)(=O)=O)cc1 — lower, -0.556%
- C[C@H]1O[C@@H](O[C@H]2CC[C@]3(CO)C4CC[C@]5(C)[C@@H](C6=CC(=O)OC6)CC[C@]5(O)[C@@H]4CC[C@H]3C2)[C@H](O)[C@H](O)[C@@H]1O[C@@H]1O[C@H](CO)[C@@H](O)[C@H](O)[C@H]1O (stereo not given in full) — lower, -0.142%
- CC1N=C(c2ccccc2)c2ccccc2N(CCCOc2ccc(F)cc2)C1=O (stereo not given) — lower, -0.726%
